High-throughput results deposited in PubChem BioAssay by National Center for Advancing Translational Sciences (NCATS).
A selection: hits, their analogues and other compounds. The true share with any hit is near 2.8%.
IP6K1 inh = IP6K1 kinase inhibition; IP6K1 kinase, ADP-Glo luminescence, 2 h; hits give low values; AID 1645851; Q92551; 140,000 tested, 0.81% active; activity change, % (series mostly up to about 58 µM); in the data active means activity change below about -25%
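ADP-Glo luminescence measures ADP made by human IP6K1 during a 2 h RT reaction with ATP/IP6 (mix at 1.3 mM/130 uM); top library doses 57.5 and 19.1 uM final.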
SNCA viab count = counter-screen for SNCA expression inhibitors: cell viability; HEK-293-SNCA-luc viability, GF-AFC fluorescence, 24 h; Potency, µM (titrated, usually from 57.1 µM), usual class: cytotoxic; 150,000 tested, 0.12% active; AID 1671193; further: nearly all actives have a fitted effect of over 30% in size
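HEK-293-SNCA-luc cells (1500/well) plated 24 h, then exposed 24 h to a dilution series; GF-AFC added 30 min at 37C, fluorescence 405/540 nm; normalised to medium-only and DMSO wells, Hill fit.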
SNCA expr inh = inhibitors of alpha-synuclein (SNCA) gene expression. HEK-293 SNCA-luciferase knock-in, luminescence, 24 h. Potency, µM (highest dose often 57.2 µM), actives largely listed as inhibitors. 140,000 tested, 0.17% active. AID 1671194; further: nearly all actives have a fitted effect of over 45% in size
KDM5B inhibitor = blocks human KDM5B histone demethylase activity. Q9UGL1. KDM5B demethylase, FDH-coupled NADH fluorescence (FDH is formaldehyde dehydrogenase). Potency, µM (top dose mostly 57.7 µM), actives largely listed as inhibitors. 220,000 tested, 2.6% active. AID 1347165; further: nearly all actives have a fitted effect of over 70% in size
Target sequence (Q9UGL1 whole entry, looked up): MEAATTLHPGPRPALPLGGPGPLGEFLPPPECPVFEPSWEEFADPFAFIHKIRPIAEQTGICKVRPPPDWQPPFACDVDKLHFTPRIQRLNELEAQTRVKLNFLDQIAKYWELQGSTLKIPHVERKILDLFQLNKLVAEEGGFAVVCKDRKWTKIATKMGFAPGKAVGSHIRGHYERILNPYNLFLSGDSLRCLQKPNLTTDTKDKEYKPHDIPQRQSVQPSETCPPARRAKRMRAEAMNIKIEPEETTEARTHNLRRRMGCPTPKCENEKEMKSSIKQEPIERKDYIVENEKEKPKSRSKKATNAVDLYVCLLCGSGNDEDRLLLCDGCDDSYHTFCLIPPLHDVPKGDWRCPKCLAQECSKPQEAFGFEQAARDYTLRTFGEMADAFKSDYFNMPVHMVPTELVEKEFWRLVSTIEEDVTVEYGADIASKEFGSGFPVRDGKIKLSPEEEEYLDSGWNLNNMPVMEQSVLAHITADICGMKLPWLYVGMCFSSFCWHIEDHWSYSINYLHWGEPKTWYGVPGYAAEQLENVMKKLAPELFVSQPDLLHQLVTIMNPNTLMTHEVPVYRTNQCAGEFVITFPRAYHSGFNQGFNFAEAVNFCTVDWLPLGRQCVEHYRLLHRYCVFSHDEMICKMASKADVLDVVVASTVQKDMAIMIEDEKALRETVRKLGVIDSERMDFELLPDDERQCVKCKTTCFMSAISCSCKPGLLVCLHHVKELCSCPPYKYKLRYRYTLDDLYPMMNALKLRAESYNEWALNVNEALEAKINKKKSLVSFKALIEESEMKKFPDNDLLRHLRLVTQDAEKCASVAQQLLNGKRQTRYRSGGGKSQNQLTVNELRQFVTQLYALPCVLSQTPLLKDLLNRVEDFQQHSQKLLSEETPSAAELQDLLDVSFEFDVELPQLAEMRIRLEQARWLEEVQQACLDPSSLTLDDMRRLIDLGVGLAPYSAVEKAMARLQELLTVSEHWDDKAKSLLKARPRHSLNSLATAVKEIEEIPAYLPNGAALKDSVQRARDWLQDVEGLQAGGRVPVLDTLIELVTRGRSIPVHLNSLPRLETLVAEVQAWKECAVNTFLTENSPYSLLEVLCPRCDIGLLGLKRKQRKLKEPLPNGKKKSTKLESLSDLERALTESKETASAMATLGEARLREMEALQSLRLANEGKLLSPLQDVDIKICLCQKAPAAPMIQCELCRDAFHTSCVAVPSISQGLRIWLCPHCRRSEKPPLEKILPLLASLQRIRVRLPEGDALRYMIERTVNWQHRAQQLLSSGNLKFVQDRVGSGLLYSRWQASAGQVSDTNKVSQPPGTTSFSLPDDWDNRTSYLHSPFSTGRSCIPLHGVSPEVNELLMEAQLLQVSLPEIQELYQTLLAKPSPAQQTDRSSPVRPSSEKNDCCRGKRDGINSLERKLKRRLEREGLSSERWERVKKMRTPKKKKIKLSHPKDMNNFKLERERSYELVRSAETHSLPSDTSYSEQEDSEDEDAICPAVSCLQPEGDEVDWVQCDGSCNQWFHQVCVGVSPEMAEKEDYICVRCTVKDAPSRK
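KDM5BΔAP (200 nM final) in 50 mM HEPES pH 7.5, 0.01% Tween-20 was preincubated 10 min at RT with compound over a concentration range. Substrate mix (H3K4me3 12.5 µM, α-KG 25 µM, Fe²⁺, ascorbate, NAD⁺, FDH) was added, and NADH fluorescence change over 30 min gave dose-response curves.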
Hits are given with their value; i = inactive; ? = inconclusive; nt = no result given; [ ] = another dose, or the depositor's remark. Unless noted, the call rests on the fitted dose curve; in most records, active means well fitted curve in the direction sought with a large enough effect; inconclusive means small, poorly fitted or top-dose-only effect, or another doubt; inactive means no such curve, though single readings can be large; an effect the other way counts as inactive or inconclusive.

SMILES | IP6K1 inh | SNCA viab count | SNCA expr inh | KDM5B inhibitor
Cc1ccc(-n2ncc3c(N4CCCCCC4)ncnc32)cc1Cl | i | i | i | i
CNC(=O)c1cc(-c2cccc(NC(C)=O)c2)cc2c1OCCN2Cc1cccnc1 | i | i | i | ?
Cc1nn2c(c1-c1ccccc1Oc1ccccc1)N(C(=O)c1ccc(F)cc1)CCC2 | i | i | ? | i
COc1ccc(CNC(=O)c2cc(-c3ccc(F)cc3)cc3ncn(C)c23)cc1OC | i | i | i | i
O=C(Nc1cccc(Cl)c1)c1cc2n(n1)CC(c1ccc3c(c1)OCO3)OC2 (configuration not stated) | i | i | i | 25.1µM
COc1cc(-c2cn(C)c(=O)n3cc(COc4ccnn4C)nc23)ccn1 | i | i | i | 35µM
Clc1ccccc1-n1nnnc1-c1ccccc1 | nt | nt | nt | i
Cc1nc(CC(=O)NCc2ccc3[nH]c(-c4ccc(F)cc4)c(C)c3c2)cs1 | i | i | i | 32µM
CCOc1ccccc1C(=O)NCc1nnc2cc(-c3nc(CC)no3)ccn12 | i | i | i | 28µM
COc1ccccc1N1CCN(S(=O)(=O)c2c(C)sc3ncn(CC(=O)Nc4ccccc4F)c(=O)c23)CC1 | i | i | 2.51µM | i
FC(F)(F)c1cnc(N2CCSCC2)c(Cl)c1 | nt | nt | nt | i
O=C(N[C@H](c1cccs1)C1CC(O)C1)c1cnn2cc(CCO)cnc12 (some centres not stated) | i | i | i | 14.1µM
CCC(O)c1nc2ccccc2n1Cc1cc(C)ccc1C (configuration not stated) | i | i | i | i
COc1ccc(-c2ccc3nnc(CNC(=O)c4cc(F)ccc4F)n3n2)cc1 | i | i | i | 28.2µM
COCCN1CCOc2nc(-c3cc(F)cc(OC)c3)ncc2C1=O | i | i | ? | 31.6µM
O=C1c2ccccc2C(=O)c2c(NCCc3ccc(O)cc3)ccc(NCCc3ccc(O)cc3)c21 | nt | 28.2µM | ? | nt
CO[C@H]1C(=O)N(C2CCN(C(=O)c3cccc4[nH]ccc34)CC2)[C@H]1c1ccncc1 | i | i | i | 25.1µM
Cc1nc(-c2ccccc2)n(Cc2nc(-c3ccccc3)oc2C)c(=O)c1CCO | i | i | i | i
CC(=O)Nc1nonc1-c1nnc(SCC(=O)Nc2ccc(C)c(Cl)c2)n1-c1ccccc1 | i | i | i | i
C=CCNC(=O)CC1CCCN(c2cnn(C)c(=O)c2)C1 (configuration not stated) | i | i | i | i
CNC(=O)c1cc(-c2ccc(OC)nc2)cc2c1OCCN2Cc1cccnc1 | i | i | i | 28µM
Cc1noc(C)c1-c1cc2c(cc(C)n2C)c(-c2ccccc2)n1 | i | i | i | i
COC(=O)c1ccccc1NC(=O)N1CCC[C@@H](O)[C@H](NC(=O)c2ccc(OCc3c(C)noc3C)cc2)C1 | i | i | i | 22.4µM
Fc1ccc(Cc2nc3nccc(-c4ccccc4)n3n2)cc1 | i | i | i | 28µM
CCOCCNc1ncnc2c1CN(C1CCCNC1)C(=O)CN2C (configuration not stated) | i | i | ? | ?
SMILES | IP6K1 inh | SNCA viab count | SNCA expr inh | KDM5B inhibitor
O=c1cc(N2CCN(c3ccc(F)cc3)CC2)[nH]c(=O)n1-c1ccc(Br)cc1 | i | i | i | i
COc1ccc(/C=C/c2ccc3c(c2)C(=O)N2C[C@@H](NC(=O)CC(C)(C)CC(=O)O)C[C@H]2C(=O)N3)cc1 | i | i | i | 22µM
Cn1ncc2c(C(=O)NC3CC3)cc(-c3cccnc3)nc21 | i | i | i | 89µM
CCN(CC)C(=O)COc1ccc(-c2nnc(Nc3ccc(OC)cc3)c3ccccc23)cc1 | nt | nt | nt | i
COc1cc2nc(Cl)nc(N)c2cc1OC | i | i | i | nt
O=Cc1ccc(-c2ccc(O)cc2)cc1 | i | i | i | 14µM
O=C(Nc1ccc2c(c1)CN(C(=O)c1cc(C3CC3)[nH]n1)CCO2)C1CC1 | i | i | i | nt
CN1c2cc(C(=O)NCCCc3ccccc3)ccc2C(=O)N2CCCC21 (configuration not stated) | i | i[12.5 µM] | i | ?
COc1cc(F)ccc1-c1cc(C(=O)NCc2cccnc2)c2c(c1)N(C)CCO2 | i | i | i | 28.2µM
C=CCn1c(SCc2cccc(C)c2)nc2c1c(=O)n(C)c(=O)n2C | nt | nt | nt | i
O=C(O)COCC(=O)N[C@H]1CCN2C(=O)c3cc(/C=C/c4ccccc4)ccc3NC(=O)[C@H]12 | i | i | i | 31.6µM
Cc1ccc(C(=O)NCc2nnc3ccc(-c4ccc(C)c(C)c4)nn23)s1 | i | i | i | 28.2µM
COc1ccc(CCc2nc3nccc(-c4ccco4)n3n2)cc1OC | i | i | i | i
COc1cc(-c2onc(C)c2C(=O)NCCc2cccs2)cc(OC)c1OC | i | i | i | 22µM
c1cn(-c2ccc(Oc3nn[nH]n3)cc2)c(-c2cc3n(n2)CCNC3)n1 | i | i | i | 18µM
CC(C)c1ccc(S(=O)(=O)c2cnc(SCC(=O)Nc3ccc4c(c3)OCCO4)[nH]c2=O)cc1 | i | i | i | i
CN(C)CCNC(=O)c1nc2nc(-c3ccccc3)c(-c3ccc(Cl)cc3)cc2n1C | i | ? | ? | 28µM
COc1ccc(-n2c(=O)c(C)nc3cnc(Oc4ccccc4)nc32)cc1 | nt | i | i | nt
O=C(Nc1cccc(Cl)c1)N1CCN(Cc2nc(-c3cccc(C(F)(F)F)c3)no2)CC1 | nt | nt | nt | i
Cc1cc(C)n(-c2nnc(SCC(=O)Nc3ccccc3OC(F)F)n2N)n1 | nt | nt | nt | i
Cc1ccccc1C(=O)N1C2CCCC1CC(=O)C2 | i | i | i | i
O=C(CCC1CCCCC1)NCCc1cccc(Cl)c1 | nt | nt | nt | i
CCN(CC)c1cc(CCC(=O)N2CCN(c3ccc(Cl)cc3)CC2)ccn1 | i | i | i | ?
Cc1nn(Cc2ccccc2)c(C)c1[C@@H]1C=C[C@@H](NC(=O)c2ccco2)C1 | i | i | i | ?
COCC(=O)Nc1nc2c(s1)C[C@@H]1[C@](C)(CO)[C@H](O)CC[C@@]1(C)[C@@H]2CC(=O)NCc1ccc(OC)cc1 | i | i | i | i
COc1cc2c(cc1OC)C(C[C@H]1CN(C(=O)Nc3cccc(C(C)=O)c3)CC[C@H]1CC(=O)O)=NCC2 | i | i | i | 28µM
N#Cc1cccc(-c2cn3c(n2)N(C(=O)c2ccncc2)CCC3)c1 | i | i | i | 20µM
